# Source: PubChem
# The sample as a whole holds a higher share of hits than the screen did.
# TTR transcr act = TTR transcription activators in neuroblastoma reporter cells, primary screen, cell-based, luminescence, SH-SY5Y, TTR promoter Gaussia luciferase. 100% = recombinant luciferase protein wells. activation, % at 16.7 µM. 1.3% of 92,000 active. AID 1117267, 2014;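 active = activation above the mean of all tested compounds plus 3 SD, cut at about 9.5% in these data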;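 note: cells exposed to compounds for one day before reading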
# TTR inh HuH7 = TTR promoter reporter inhibitors in hepatoma cells, counter-screen for TTR transcription activator project, cell-based, luminescence, HuH7 hepatoma; 4% of 1,100 active; inhibition, % at 16.7 µM; shares compounds with TTR transcr act; HuH7 TTR promoter-Gaussia luciferase reporter;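 active = average inhibition above the solvent-only control wells' mean plus 3 SD, cut at about 15% in these data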;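 note: inhibitors lower well luminescence so higher value means more inhibition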
# TTR up confirm = TTR transcription activators, retest, confirmation, cell-based, luminescence, SH-SY5Y, triplicate; shares compounds with TTR transcr act; AID 1117280, 2014; activation, % at 16.7 µM; SHSY5Y TTR promoter Gaussia luciferase; 100% = purified Lucia enzyme wells, no cells; 1,100 tested, under 10 active;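 active = mean activation above a set limit taken from the earlier primary screen, cut at about 11% in these data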
# A number is an active result; - = inactive.
SMILES,TTR transcr act,others
OC(CN1CCN(c2ccccn2)CC1)Cn1c2ccc(Cl)cc2c2cc(Cl)ccc21 (stereo not given),36,TTR inh HuH7=-;TTR up confirm=-
O=C1CN(C(=O)NCC(=O)N[C@@H](C(=O)O)c2ccccc2)c2ccccc2N1,-,
CCCCNC(=O)C[C@H]1C[C@@]2(C(=O)OC)C(=C[C@H](C(C)C)O[C@@H]2C2CC2)N(Cc2cccc3ccccc23)C1=O,-,
Cc1cc([N+](=O)[O-])nn1CCCC(=O)NCc1ccccc1,-,
Cc1ccc(CN2CCCCC(NC(=O)c3ccccc3C)C2=O)cc1 (stereo not given),-,
CNc1nc(N)c([N+](=O)[O-])c(Nc2cccc(OC)c2)n1,-,
CCOC(=O)C1(Cc2ccc(OC)cc2)CCN(C(=O)c2cncs2)CC1,9.7,TTR inh HuH7=-;TTR up confirm=-
O=C(c1cc(COc2ccc(F)cc2Cl)on1)N1CC2C[C@@H]3CC1C[C@H](C2)C3,-,
COc1ccc(CN2C3=NC(c4ccccc4)CC(=O)N3/C(=C\c3ccccc3)C2c2ccccc2)c(OC)c1 (stereo not given),-,
COc1ccc(S(=O)(=O)N(C)C[C@@H]2Oc3c(NC(=O)Nc4ccccc4)cccc3C(=O)N([C@@H](C)CO)C[C@H]2C)cc1,-,
N#C/C(=C\c1coc2ccc(O)cc2c1=O)C(=O)Nc1nc2ccccc2s1,-,
COC(=O)[C@]12CCCCC=C1N(Cc1ccc(OC)cc1)C(=O)[C@@H]2CC(=O)NCc1ccc(C)o1,-,
Cc1cccc(N2CCN(C(=O)N3CCOCC3)CC2)c1C,-,
Cc1cc2c(NC(=O)CCCC(=O)O)cccc2nn1,10,TTR inh HuH7=-;TTR up confirm=-
COC[C@@H]1CCCN1c1cccc2c1S(=O)(=O)N1CC[C@H](C1)O2,-,
COCCOC(=O)c1c(C)n(C)c2ccc(OC(=O)c3ccccc3F)cc12,-,
CCCC1CCC2(CC1)CCC2OC(=S)Nc1ccc(Cl)cc1 (stereo not given),-,
COC(=O)[C@]12C[C@H](CC(=O)NCc3cccc(C(F)(F)F)c3)C(=O)N(CCC3=CCCCC3)C1=C[C@H](C1CCCC1)O[C@@H]2C,-,
O=C(C(c1ccccc1)c1ccccc1)N1CCN(CCN2C(=O)c3cccc4cccc(c34)C2=O)CC1,-,
O=C(Nc1ccccc1)OCCN1CCCC12CCC(c1ccccc1)CC2 (stereo not given),-,
O=C(NCC1CC1)c1ccc(Nc2nc3ccc(Br)cc3[nH]2)cc1,34,TTR inh HuH7=-;TTR up confirm=-
CCCN1Cc2cccc(C(=O)N3CCN(c4ccc(F)cc4)CC3)c2C1=O,-,
CCn1c(SCC(=O)Nc2cccc(OC)c2)nc2ccccc2c1=O,-,
Cc1cc(C(=O)NNC(=O)Nc2ccc(Cl)cc2)no1,-,
C[C@H]1CN([C@@H](C)CO)S(=O)(=O)c2ccc(Br)cc2O[C@H]1CN(C)C(=O)CN(C)C,-,
SMILES,TTR transcr act,others
O=C(Nc1ccc(Br)cc1)OCCN1CCCC12CCC(c1ccccc1)CC2 (stereo not given),-,
C[C@H]1C=C(C(=O)NCc2nc3ccccc3[nH]2)O[C@@H](OCCCCO)C1,-,
Nc1nnnn1CC(=O)N/N=C/c1cccs1,36.3,TTR inh HuH7=-;TTR up confirm=-
COC(=O)[C@]12C[C@H](CC(=O)NCCc3ccccc3OC)C(=O)N(Cc3ccco3)C1=C[C@H](C1CCCC1)O[C@@H]2C,-,
COC(=O)c1cccc(Cn2ccc3ccc(-c4ccc5ccn(C(=O)c6ccc(C)cc6)c5c4)cc32)c1,-,
COC(=O)[C@H]1C[C@]2(C(C=C(C)C)S(=O)(=O)c3ccccc3)c3ccccc3N[C@H]2N1 (stereo not given in full),-,
CCC(C#Cc1ccccc1)NCc1ccc(OC)cc1OC (stereo not given),-,
COc1ccc2c(c1)NC(=O)[C@@]2(CCN1C(=O)c2ccccc2C1=O)c1[nH]c2ccccc2c1CCN1C(=O)c2ccccc2C1=O,-,
O=C(COC(=O)C1CC(=O)N(c2ccc3c(c2)OCCO3)C1)Nc1ccc2c(c1)CCC2 (stereo not given),11,TTR inh HuH7=-;TTR up confirm=-
CN(C)CC#Cc1cncc(C(=O)NNC(=O)Nc2ccc(Cl)cc2)c1,10,TTR inh HuH7=-;TTR up confirm=-
COc1ccc(OC)c(NC(=O)C2CCC(CNc3c(N4CCC(C)CC4)c(=O)c3=O)CC2)c1 (stereo not given),15,TTR inh HuH7=-;TTR up confirm=-
CCC[C@H]1[C@@H](NCC2CCCCC2)CC[C@@]23CCCN2C(=O)CCC[C@@H]13,-,
CN1C(=O)CSc2ccc(NC(=O)N3CCc4ccccc43)cc21,-,
COc1ccc(-n2cc(CNCCCN3CCCC3=O)c(-c3ccccc3Cl)n2)cc1,-,
COc1ccc(-n2cc(-c3ccc(OC(F)F)cc3)[n+]3c2CCCCC3)cc1,-,
COc1ncnc2c1ncn2CCCNCCCN1CCCC1=O,15.0,TTR inh HuH7=-;TTR up confirm=-
CCCCNC(=O)C[C@H]1C[C@@]2(C(=O)OC)C(=C[C@H](COCc3ccccc3)O[C@@H]2C)N(Cc2ccccc2)C1=O,-,
O=C(NC(=S)Nc1ccccc1N1CCOCC1)c1ccc(Br)cc1,-,
Cc1cccc(N2CCN(C(=S)NC3CCCCC3)CC2)c1C,12.2,TTR inh HuH7=-;TTR up confirm=-
C[C@H]1CN([C@@H](C)CO)S(=O)(=O)c2ccc(-c3cncnc3)cc2O[C@H]1CN(C)C(=O)NC1CCCC1,-,
O=C(Nc1nccs1)c1ccc2c(c1)OCO2,-,
CCOC(=O)C1=C[C@@H](C(C)(C)C)N(S(=O)(=O)c2ccc([N+](=O)[O-])cc2)[C@H]1c1ccccc1,-,
COc1ccc(C2/C(=C(/O)c3ccc(F)cc3)C(=O)C(=O)N2CCCN(C)C)cc1 (stereo not given),12,TTR inh HuH7=-;TTR up confirm=-
Cc1ccc(NC(=O)N2CCCC2C(=O)NCc2ccc3c(c2)OCO3)cc1 (stereo not given),-,
CCOC(=O)[C@@]12CCCC=C1N(CCc1ccc(Cl)cc1)C(=O)[C@H]2CC(=O)NCc1ccccc1,-,
SMILES,TTR transcr act,others
CCCN(CCC)CCCNC(=O)C1c2cc(OC)c(OC)cc2C(=O)N(C)C1c1cccnc1 (stereo not given),-,
Cc1ccccc1NC(=O)[C@@H]1CCCN1S(=O)(=O)c1cccc2cccnc12,-,
O=C(NCCc1ccccc1)OCc1cn(-c2ccc(F)cc2)nn1,-,
CCOC(=O)C(=O)Nc1ccccc1C#N,24.8,TTR inh HuH7=-;TTR up confirm=-
CC(C)[C@H](NC(=O)[C@@H]1Cc2ccccc2CN1C(=O)OC(C)(C)C)C(=O)NCC1CCC(C(=O)O)CC1 (stereo not given in full),-,
CC(C)OC(=O)/C(=C\c1ccccc1)NC(=O)c1ccccc1,-,
COc1cccc(NC(=O)Cn2nnc(C(=O)NCc3cccs3)c2N)c1,-,
COc1cccc(NC(=O)CN(C)C(=O)c2cc(S(=O)(=O)Nc3ccccc3OC)ccc2C)c1,-,
Cc1ccnn1CC(=O)N/N=C/c1cccs1,-,
O=C(N/N=C/C=C/c1ccccc1)c1cc(C2CC2)[nH]n1,-,
C=CCc1ccc(OCCn2cccc2C=O)c(OC)c1,-,
C=CCN1C(=O)[C@H](CC(=O)N2CCSCC2)[C@@]2(C(=O)OCC)CCCC=C12,-,
COc1ccc(NC(=O)CSc2nc3ccccc3c(=O)n2CCCN2CCOCC2)c(OC)c1,-,
COC(=O)[C@]12C[C@H](CC(=O)NCC34CC5CC(CC(C5)C3)C4)C(=O)N(Cc3ccc(Cl)cc3Cl)C1=C[C@H](C(C)C)O[C@@H]2C1CC1,-,
COc1ccccc1NC(=O)Cc1csc(NC(=O)c2ccccc2)n1,-,
CC(C)(C)c1ccc(C(=O)Nc2cc(Cl)ccc2-c2nn[nH]n2)cc1,-,
Cc1cc(-c2ccccc2)nc(-c2ccccc2)c1C,19,TTR inh HuH7=-;TTR up confirm=-
